Data: PubChem BioAssay

Tests used:
[1] = test system: Human papillomavirus type 1a protein E7 (residues 44-93); experiment: HPV1a E7 fragment binders on microarrays, primary screen, biochemical, small-molecule microarray, residues 44-93, 635 nm fluorescence (AID 1108); details: small-molecule microarray binding, fluorescence 635 nm; higher = more signal;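 note: E7 fragment applied at 1 µg/mL in TBST for 1 h at 4 C; score combines spot fluorescence with its signal to noise ratio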
[2] = modulators of HCV replicon luciferase signal, primary screen, HCV replication inhibitor project, Huh7 cells, luciferase reporter (AID 1109); details: 48 h, higher = more signal;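 note: huh7 hepatoma cells harbouring a luciferase neomycin HCV replicon reporter; luciferase luminescence as measure of HCV replicon replication; test concentration not given here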
[3] = molecular target: Left-right determination factor 2 (Homo sapiens) (UniProt O00292); experiment: LEFTY2 binders on small-molecule microarrays, primary screen, biochemical, small-molecule microarray, 635 nm fluorescence scan (AID 1110); details: LEFTY2 binding, higher = more signal
[4] = molecular target: Calmodulin-1 (Homo sapiens) (UniProt P0DP23); experiment: CALM1 binders on microarrays, EGTA buffer, profiling panel, biochemical, small-molecule microarray, Cy5-labelled CALM1 (AID 1111); details: Cy5-CALM1 binding fluorescence, higher = more signal;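 note: labelled calmodulin applied in Tris saline Tween buffer holding calcium plus EGTA and DTT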
[5] = molecular target: Calmodulin-1 (Homo sapiens) (UniProt P0DP23); experiment: calcium-bound CALM1 binders on microarrays, profiling panel, artefact control for SMM control-protein annotation, biochemical, small-molecule microarray, Cy5-labelled CALM1, plus calcium (AID 1112); details: Cy5-CALM1 binding fluorescence, higher = more signal;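 note: score merges spot fluorescence with signal to noise from triplicate slides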
[6] = small-molecule microarray binders of probe aWnt5a, primary screen, biochemical, biotinylated probe, 635/667 nm fluorescence (AID 1113); details: higher = more signal;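 note: score merges 667 nm fluorescence intensity with signal-to-noise per printed feature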
[7] = small-molecule microarray binders of probe aShh, primary screen, biochemical, biotinylated probe, 635/667 nm fluorescence (AID 1114); details: higher = more signal;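 note: probe is biotin-labelled aShh protein from a stem cell growth factor screen; measures binding of labelled protein to compounds printed on the slide; score merges feature fluorescence at 667 nm with signal-to-noise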
[8] = small-molecule microarray binders of probe aNog, primary screen, biochemical, biotinylated probe, 635/667 nm fluorescence (AID 1115); details: higher = more signal;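 note: probe is biotinylated aNog protein used at 0.15 µg/mL for 1 h at 4 C; z-score combines 667 nm fluorescence of each spot with its signal to noise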
[9] = molecular target: Torsin-1A-interacting protein 1 (Homo sapiens) (UniProt Q5JTV8); experiment: LAP1 binders from COS7 cell lysate, primary screen, small-molecule microarray, 635/667 nm fluorescence (AID 1116); details: COS7-hLAP1 lysate binding, 635 nm fluorescence, higher = more signal
[10] = molecular target: Alpha-bungarotoxin (Bungarus multicinctus) (UniProt P60615); experiment: alpha-bungarotoxin binders on microarray, profiling panel, artefact control for SMM control protein annotation, biochemical, small-molecule microarray, Alexa647 label, 635/667 nm fluorescence (AID 1117); details: alpha-BTX-A647 binding fluorescence, higher = more signal
Chain of Alpha-bungarotoxin (Bungarus multicinctus) (P60615 whole entry, looked up): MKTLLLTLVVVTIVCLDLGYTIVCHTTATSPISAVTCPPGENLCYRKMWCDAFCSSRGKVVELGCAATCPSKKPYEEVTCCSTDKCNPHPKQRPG

Chain of Torsin-1A-interacting protein 1 (Homo sapiens) (Q5JTV8 whole entry, looked up): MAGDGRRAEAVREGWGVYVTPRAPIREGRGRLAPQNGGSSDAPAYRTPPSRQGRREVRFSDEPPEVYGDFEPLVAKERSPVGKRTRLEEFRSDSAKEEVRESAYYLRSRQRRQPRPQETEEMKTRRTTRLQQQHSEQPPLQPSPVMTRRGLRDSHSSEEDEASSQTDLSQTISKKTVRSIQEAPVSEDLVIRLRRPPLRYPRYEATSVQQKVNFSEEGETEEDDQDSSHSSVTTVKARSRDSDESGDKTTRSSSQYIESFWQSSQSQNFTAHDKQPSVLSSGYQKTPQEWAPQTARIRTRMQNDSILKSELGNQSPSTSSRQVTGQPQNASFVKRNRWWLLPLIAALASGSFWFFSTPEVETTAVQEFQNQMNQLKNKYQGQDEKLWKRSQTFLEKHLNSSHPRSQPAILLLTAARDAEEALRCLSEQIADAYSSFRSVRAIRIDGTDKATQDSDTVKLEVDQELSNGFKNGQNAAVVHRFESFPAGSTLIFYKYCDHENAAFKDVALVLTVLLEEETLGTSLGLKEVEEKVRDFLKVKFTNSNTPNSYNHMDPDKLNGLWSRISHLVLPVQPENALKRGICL
Chain of Left-right determination factor 2 (Homo sapiens) (O00292 whole entry, looked up): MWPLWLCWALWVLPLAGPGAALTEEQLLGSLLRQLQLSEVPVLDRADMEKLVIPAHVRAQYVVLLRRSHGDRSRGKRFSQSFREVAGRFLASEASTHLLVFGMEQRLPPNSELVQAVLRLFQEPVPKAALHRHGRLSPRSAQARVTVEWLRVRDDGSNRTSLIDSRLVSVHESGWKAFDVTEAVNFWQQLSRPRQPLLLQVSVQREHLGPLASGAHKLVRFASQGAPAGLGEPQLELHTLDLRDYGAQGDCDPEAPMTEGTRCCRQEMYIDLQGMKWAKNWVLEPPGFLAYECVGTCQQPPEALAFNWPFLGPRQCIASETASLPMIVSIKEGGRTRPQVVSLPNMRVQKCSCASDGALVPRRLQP

For `C[C@H]1C=CCC(=O)OC[C@H](C)C(=O)N2CCC[C@H]2C(=O)OC1`, the composite z-score [1] was -2.34, the z-score [2] was -0.971 and the composite z-score [3] was 1.62. It also gave a composite z-score [4] of -0.774, a composite z-score [5] of -1.82 and a composite z-score [6] of -0.174. The composite z-score [7] was -0.0709, the composite z-score [8] was -0.137 and the composite z-score [9] was 1.71. It also gave a composite z-score [10] of -0.477.

Work on `CCOC(=O)[C@H](Cc1ccccc1)NC(=O)CCC1CC(OC(=O)NCc2cccc3ccccc23)CC2(CCCC(COC(=O)NCCOc3ccccc3)O2)O1` (stereo not given in full) yielded a composite z-score [1] of 1.35, a z-score [2] of -0.795 and a composite z-score [3] of 0.628. For the same molecule, the composite z-score [4] was 0.653, the composite z-score [5] was -0.378 and the composite z-score [6] was -0.176. It also gave a composite z-score [7] of -0.493, a composite z-score [8] of -0.347 and a composite z-score [9] of 0.166. For the same molecule, the composite z-score [10] was 0.594.

With `COc1ccc(COC(=O)NN=C2C[C@@H](O)[C@@H](O)[C@@H]3[C@@H]4C(=O)N(C5CCCCC5)C(=O)[C@@H]4CC[C@@H]23)cc1` the composite z-score [1] was 0.14, the z-score [2] was -1.76 and the composite z-score [3] was 0.0141. For the same molecule, the composite z-score [4] was -0.53, the composite z-score [5] was -0.811 and the composite z-score [6] was -0.0529. For the same molecule, the composite z-score [7] was -0.0769, the composite z-score [8] was -0.261 and the composite z-score [9] was -0.011. It also gave a composite z-score [10] of 0.229.

In the case of `O=C1C2=CC[C@H]3C(=O)N(Cc4ccccc4)C(=O)[C@H]3[C@H]2[C@H](O)[C@@H]2O[C@H]12`, the composite z-score [1] is reported as -0.695, the z-score [2] is reported as -5.09 and the composite z-score [3] is reported as 0.101. It also gave a composite z-score [4] of -0.476, a composite z-score [5] of -0.65 and a composite z-score [6] of -0.129. The composite z-score [7] was -0.0553, the composite z-score [8] was -0.158 and the composite z-score [9] was 0.237. It also gave a composite z-score [10] of 0.0012.

`C#CCCCON=C1[C@H]2CCn3c(=O)n([C@@H](CC)c4ccccc4)c(=O)n3[C@H]2[C@H](O)[C@@H]2O[C@H]12` showed a composite z-score [1] of -0.194, a z-score [2] of -3.43 and a composite z-score [3] of 0.0878. The composite z-score [4] was -0.184, the composite z-score [5] was -0.483 and the composite z-score [6] was -0.0799. It also gave a composite z-score [7] of -0.0295, a composite z-score [8] of -0.35 and a composite z-score [9] of -0.0356. For the same molecule, the composite z-score [10] was -0.151.

With `C=CC[C@@H]1C=C[C@H](ON=C(C)CCN2CCCc3nc(C)c(C)cc32)[C@@H](CO)O1` the composite z-score [1] was 0.298, the z-score [2] was -0.839 and the composite z-score [3] was 1.14. For the same molecule, the composite z-score [4] was -0.0351, the composite z-score [5] was -1.43 and the composite z-score [6] was 0.264. It also gave a composite z-score [7] of 0.586, a composite z-score [8] of 0.525 and a composite z-score [9] of 1.83. It also gave a composite z-score [10] of 0.366.

`CCOC(=O)[C@H](CC(C)C)NC(=O)CCC1CC(OC(=O)NCCc2ccc(F)cc2)CC2(CCCC(COC(=O)NCc3cccc4ccccc34)O2)O1` (stereo not given in full) showed a composite z-score [1] of 0.548, a z-score [2] of -0.893 and a composite z-score [3] of 0.824. It also gave a composite z-score [4] of 0.239, a composite z-score [5] of -0.364 and a composite z-score [6] of -0.156. For the same molecule, the composite z-score [7] was -0.237, the composite z-score [8] was -0.497 and the composite z-score [9] was 0.219. The composite z-score [10] was 0.0466.

`O=C1C[C@H](c2ccccc2)[C@H](c2ccc(Br)cc2)O1` showed a composite z-score [1] of 0.12, a z-score [2] of 0.588 and a composite z-score [3] of 0.603. It also gave a composite z-score [4] of -0.649, a composite z-score [5] of -0.447 and a composite z-score [6] of -0.129. It also gave a composite z-score [7] of -0.138, a composite z-score [8] of -0.35 and a composite z-score [9] of -0.264. The composite z-score [10] was 0.239.

`CCN1C(=O)[C@H]2[C@H]3[C@H](O)[C@H](O)CC(=NO[C@H](C)c4cn([C@H](CO)Cc5ccccc5)nn4)[C@@H]3CC[C@H]2C1=O` showed a composite z-score [1] of 0.485, a z-score [2] of -1.02 and a composite z-score [3] of 0.741. It also gave a composite z-score [4] of 0.782, a composite z-score [5] of -0.0865 and a composite z-score [6] of -0.0573. It also gave a composite z-score [7] of -0.358, a composite z-score [8] of 0.202 and a composite z-score [9] of 0.476. It also gave a composite z-score [10] of 1.29.

For `COC(=O)[C@@H]1CC[C@H](C)[C@@H](c2ccc(C)cc2)N1C(=O)c1ccc(C=NOC[C@H]2O[C@H](c3ccccc3)C=C[C@@H]2Oc2ccc(OC)cc2)cc1`, the composite z-score [1] was 0.404, the z-score [2] was -0.739 and the composite z-score [3] was 0.35. For the same molecule, the composite z-score [4] was -0.156, the composite z-score [5] was -0.551 and the composite z-score [6] was 0.0104. The composite z-score [7] was -0.234, the composite z-score [8] was 0.0498 and the composite z-score [9] was 1.18. The composite z-score [10] was 0.304.

With `O=C1[C@H]2[C@H]3[C@H](O)[C@H](O)CC(=NOC[C@@H](O)COCc4ccco4)[C@@H]3CC[C@H]2C(=O)N1Cc1ccc2c(c1)OCO2` the composite z-score [1] was -0.772, the z-score [2] was 0.0878 and the composite z-score [3] was 1.44. The composite z-score [4] was -0.982, the composite z-score [5] was -2.03 and the composite z-score [6] was -0.172. The composite z-score [7] was -0.123, the composite z-score [8] was -0.34 and the composite z-score [9] was 0.0886. It also gave a composite z-score [10] of 0.0167.

Molecule `CCOC(=O)[C@H](Cc1ccccc1)NC(=O)CCC1CC(OC(=O)NCCc2ccc(F)cc2)CC2(CCCC(COC(=O)NCCC(C)C)O2)O1` (stereo not given in full) has a composite z-score [1] of 1.4, a z-score [2] of -0.833 and a composite z-score [3] of 0.676. It also gave a composite z-score [4] of -0.0594, a composite z-score [5] of -0.478 and a composite z-score [6] of -0.164. For the same molecule, the composite z-score [7] was -0.253, the composite z-score [8] was -0.0524 and the composite z-score [9] was 0.523. The composite z-score [10] was 0.633.

For `CC(C)=CCCC(C)=CCON=C1C[C@@H](O)[C@@H](O)[C@@H]2[C@@H]3C(=O)N(Cc4ccc5c(c4)OCO5)C(=O)[C@@H]3CC[C@@H]12`, the composite z-score [1] was 0.909, the z-score [2] was 0.298 and the composite z-score [3] was 0.368. For the same molecule, the composite z-score [4] was 0.359, the composite z-score [5] was -0.0661 and the composite z-score [6] was 0.0388. It also gave a composite z-score [7] of -0.0396, a composite z-score [8] of 0.824 and a composite z-score [9] of 0.999. It also gave a composite z-score [10] of 0.59.

For `CN1CCc2nc(-c3ccccc3)c(-c3ccccc3)cc2C1`, the composite z-score [1] was 0.321, the z-score [2] was 0.179 and the composite z-score [3] was 0.47. The composite z-score [4] was -0.174, the composite z-score [5] was -0.414 and the composite z-score [6] was -0.0239. The composite z-score [7] was 0.204, the composite z-score [8] was -0.287 and the composite z-score [9] was 0.269. It also gave a composite z-score [10] of 0.127.

Work on `CC(=O)OC[C@H]1O[C@H](CC=NOC(C)CN2CCCc3nc(C)c(C)cc32)C=C[C@@H]1OC(C)=O` (stereo not given in full) yielded a composite z-score [1] of 0.838, a z-score [2] of -0.475 and a composite z-score [3] of 0.833. For the same molecule, the composite z-score [4] was -0.651, the composite z-score [5] was -1.2 and the composite z-score [6] was 0.027. The composite z-score [7] was 0.261, the composite z-score [8] was 0.134 and the composite z-score [9] was 1. The composite z-score [10] was -0.0213.

For `Cc1cc(C)c(-c2cc([C@H](C)ON=C[C@@H](C)[C@H](OCc3ccccc3)C(C)C)on2)c(C)c1`, the composite z-score [1] was -1.42, the z-score [2] was -2.06 and the composite z-score [3] was -0.0341. It also gave a composite z-score [4] of -0.27, a composite z-score [5] of -0.34 and a composite z-score [6] of -0.0403. It also gave a composite z-score [7] of 0.0815, a composite z-score [8] of -0.168 and a composite z-score [9] of -0.601. It also gave a composite z-score [10] of 0.108.

Molecule `CC(C)=CCCC(C)=CCON=C1C[C@@H](O)[C@@H](O)[C@@H]2[C@@H]3C(=O)N(Cc4ccc5c(c4)OCO5)C(=O)[C@@H]3CC[C@H]12` has a composite z-score [1] of 1.38, a z-score [2] of -1.45 and a composite z-score [3] of 0.546. For the same molecule, the composite z-score [4] was -0.588, the composite z-score [5] was -1.11 and the composite z-score [6] was -0.0346. The composite z-score [7] was -0.2, the composite z-score [8] was -0.28 and the composite z-score [9] was 0.142. For the same molecule, the composite z-score [10] was 0.168.

Molecule `C=CC[C@@H]1C=C[C@H](ON=C2C[C@@H](O)[C@@H](O)[C@@H]3[C@@H]4C(=O)N(CC)C(=O)[C@@H]4CC[C@@H]23)[C@@H](CO)O1` has a composite z-score [1] of -0.573, a z-score [2] of 0.0355 and a composite z-score [3] of 0.13. For the same molecule, the composite z-score [4] was -0.758, the composite z-score [5] was -0.777 and the composite z-score [6] was -0.131. For the same molecule, the composite z-score [7] was 0.116, the composite z-score [8] was 0.0541 and the composite z-score [9] was -0.164. It also gave a composite z-score [10] of -1.03.
